Active and inactive are the calls of the source. How the source made its calls: active means hit-call score of the fitted dose curve at least 0.9, where 1 is the maximum; inactive means score below 0.9.
Experiments:
Conditions in all cases: mRNA level, 48 h; actives raise or lower the signal
CYP4A11 (gene 1579) = test: LTEA_HepaRG_CYP4A11: Life Technologies and Expression Analysis (LTEA) Assay for CYP4A11 using HepaRG (AID 2283486)
Procedure, shortened: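 Differentiated HepaRG cells, 48 h after plating, exposed in duplicate for 48 h to 8 half-log concentrations up to 100 uM in 0.5% DMSO in serum-free induction medium. CYP4A11 mRNA measured by TaqMan qRT-PCR, normalized to ACTB, GAPDH and POLR2A.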

[1] = read-out: Cytochrome P450 3A4 (Homo sapiens) (UniProt P08684); test: LTEA_HepaRG_CYP3A4: Life Technologies and Expression Analysis (LTEA) Assay for CYP3A4 using HepaRG (AID 2283487)
Procedure, shortened: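 Differentiated HepaRG cells in serum-free induction medium exposed in duplicate for 48 h to 8 half-log concentrations up to 100 uM in 0.5% DMSO. CYP3A4 mRNA measured by qRT-PCR normalized to ACTB, GAPDH and POLR2A; bidirectional fit versus DMSO.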

[2] = read-out: DNA damage-inducible transcript 3 (DDIT3), DDIT3 (gene 1649); test: LTEA_HepaRG_DDIT3: Life Technologies and Expression Analysis (LTEA) Assay for DNA damage-inducible transcript 3 (DDIT3) using HepaRG (AID 2283488)
Procedure, shortened: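 HepaRG plated 48 h, switched to serum-free induction medium, dosed 48 h (100 uM top, half-log, 8 pts, 0.5% DMSO, n=2); RNA isolated; DDIT3 by qRT-PCR; bidirectional curve fit vs DMSO.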

[3] = read-out: Pro-epidermal growth factor (Homo sapiens) (UniProt P01133); test: LTEA_HepaRG_EGF: Life Technologies and Expression Analysis (LTEA) Assay for Epidermal growth factor (EGF) using HepaRG (AID 2283489)
Procedure, shortened: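 HepaRG cells (~100,000/well, 48 h pre-culture) exposed in duplicate for 48 h in serum-free induction medium to 8 half-log concentrations up to 100 uM in 0.5% DMSO. EGF mRNA by qRT-PCR, normalized to ACTB/GAPDH/POLR2A; bidirectional fit versus DMSO.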

[4] = read-out: Early growth response protein 1 (EGR1) transcription factor, EGR1 (gene 1958); test: LTEA_HepaRG_EGR1: Life Technologies and Expression Analysis (LTEA) Assay for Early growth response protein 1 (EGR1) transcription factor using HepaRG (AID 2283490)
Procedure, shortened: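 Differentiated HepaRG cells in serum-free induction medium exposed 48 hours, duplicate, to 8 half-log concentrations up to 100 uM in 0.5% DMSO. EGR1 mRNA measured by TaqMan qRT-PCR, normalized to ACTB, GAPDH, POLR2A; bidirectional fit versus DMSO.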

[5] = read-out: Ezrin (EZR), EZR (gene 7430); test: LTEA_HepaRG_EZR: Life Technologies and Expression Analysis (LTEA) Assay for Ezrin (EZR) using HepaRG (AID 2283491)
Procedure, shortened: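 Differentiated human HepaRG cells, 48 h after plating, were exposed in serum-free induction medium for 48 hours to eight half-log concentrations up to 100 uM in 0.5% DMSO. EZR mRNA was measured by TaqMan qRT-PCR, normalized to ACTB, GAPDH and POLR2A, and fitted bidirectionally against DMSO.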

[6] = read-out: Cytochrome P450 3A7 (Homo sapiens) (UniProt P24462); test: LTEA_HepaRG_CYP3A7: Life Technologies and Expression Analysis (LTEA) Assay for CYP3A7 using HepaRG (AID 2283492)
Procedure, shortened: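 Differentiated HepaRG cells in serum-free induction medium exposed 48 h in duplicate to 8-point half-log series from 100 uM top in 0.5% DMSO. CYP3A7 mRNA by qRT-PCR, normalized to ACTB/GAPDH/POLR2A, bidirectional fit versus DMSO.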

CYP3A5 (gene 1577) = test: LTEA_HepaRG_CYP3A5: Life Technologies and Expression Analysis (LTEA) Assay for CYP3A5 using HepaRG (AID 2283493)
Procedure, shortened: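 HepaRG plated 48 h, switched to serum-free induction medium, chemicals added 48 h (max 100 uM, half-log, 0.5% DMSO). RNA isolated; CYP3A5 by TaqMan qRT-PCR. Gain/loss vs DMSO.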

[7] = read-out: Fatty Acid-Binding Protein 1 (FABP1), FABP1 (gene 2168); test: LTEA_HepaRG_FABP1: Life Technologies and Expression Analysis (LTEA) Assay for Fatty Acid-Binding Protein 1 (FABP1) using HepaRG (AID 2283494)
Procedure, shortened: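 Differentiated human HepaRG cells exposed 48 h in serum-free induction medium to eight half-log concentrations up to 100 uM (0.5% DMSO), duplicate. FABP1 mRNA by qRT-PCR, normalised to ACTB, GAPDH, POLR2A; bidirectional fitting against DMSO.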

[8] = read-out: Cytochrome P450 4A22 (Homo sapiens) (UniProt Q5TCH4); test: LTEA_HepaRG_CYP4A22: Life Technologies and Expression Analysis (LTEA) Assay for Cytochrome P450 4A22 (CYP4A22) using HepaRG (AID 2283495)
Procedure, shortened: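 Differentiated HepaRG cells in serum-free induction medium exposed 48 h in duplicate to eight half-log concentrations up to 100 uM in 0.5% DMSO. CYP4A22 mRNA quantified by TaqMan qRT-PCR, normalized to ACTB, GAPDH and POLR2A; bidirectional fit versus DMSO.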

[9] = read-out: Cytochrome P450 7A1 (Homo sapiens) (UniProt P22680); test: LTEA_HepaRG_CYP7A1: Life Technologies and Expression Analysis (LTEA) Assay for Cytochrome P450 7A1 (CYP7A1) using HepaRG (AID 2283496)
Procedure, shortened: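 HepaRG cells plated 48 h, then switched to serum-free induction medium and exposed in duplicate for 48 h to 8-point half-log series from 100 uM in 0.5% DMSO. CYP7A1 mRNA by qRT-PCR (TaqMan), normalized to ACTB/GAPDH/POLR2A; bidirectional fit versus DMSO.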

[10] = read-out: Glutathione S-Transferase (GSTA2), GSTA2 (gene 2939); test: LTEA_HepaRG_GSTA2: Life Technologies and Expression Analysis (LTEA) Assay for Glutathione S-Transferase (GSTA2) using HepaRG (AID 2283497)
Procedure, shortened: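 Differentiated human HepaRG cells were exposed in duplicate for 48 h in serum-free induction medium, 8 points from 100 uM top in half-log steps, 0.5% DMSO. GSTA2 mRNA was measured by TaqMan qRT-PCR, normalized to ACTB, GAPDH and POLR2A; bidirectional fit versus DMSO.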

[11] = read-out: Glutamate-cysteine ligase catalytic (GCLC), GCLC (gene 2729); test: LTEA_HepaRG_GCLC: Life Technologies and Expression Analysis (LTEA) Assay for Glutamate-cysteine ligase catalytic (GCLC) using HepaRG (AID 2283498)
Procedure, shortened: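 Differentiated HepaRG cells exposed 48 h in serum-free induction medium, eight-point half-log series topping at 100 uM in 0.5% DMSO, duplicates. GCLC mRNA by qRT-PCR normalized to ACTB, GAPDH and POLR2A, fitted bidirectionally versus DMSO.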

[12] = read-out: growth arrest and DNA damage 45 (GADD45G), GADD45G (gene 10912); test: LTEA_HepaRG_GADD45G: Life Technologies and Expression Analysis (LTEA) Assay for growth arrest and DNA damage 45 (GADD45G) using HepaRG (AID 2283499)
Procedure, shortened: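 Differentiated human HepaRG cells, 48 h post-plating, exposed 48 h in serum-free induction medium to 8 half-log concentrations (top 100 uM, 0.5% DMSO) in duplicate. GADD45G mRNA measured by Fluidigm TaqMan qRT-PCR, normalized to ACTB, GAPDH, POLR2A; bidirectional fit versus DMSO.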

[13] = read-out: Glutamate-cysteine ligase regulatory (GCLM), GCLM (gene 2730); test: LTEA_HepaRG_GCLM: Life Technologies and Expression Analysis (LTEA) Assay for Glutamate-cysteine ligase regulatory (GCLM) using HepaRG (AID 2283500)
Procedure, shortened: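 Cells were plated, cultured 48 h, switched to serum-free induction medium, then dosed in duplicate for 48 h at eight half-log concentrations up to 100 uM. RNA was then profiled by qRT-PCR; gain or loss versus DMSO was fitted.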

[14] = read-out: Glutathione S-transferase M3 (GSTM3), GSTM3 (gene 2947); test: LTEA_HepaRG_GSTM3: Life Technologies and Expression Analysis (LTEA) Assay for Glutathione S-transferase M3 (GSTM3) using HepaRG (AID 2283501)
Procedure, shortened: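 Differentiated human HepaRG cells were exposed in duplicate for 48 h in serum-free induction medium, 8 points from 100 uM top in half-log steps, 0.5% DMSO. GSTM3 mRNA was measured by TaqMan qRT-PCR, normalized to ACTB, GAPDH and POLR2A; bidirectional fit versus DMSO.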

[15] = read-out: Heat shock 70 kDa protein 1 (HSPA1A), gene 3303; test: LTEA_HepaRG_HSPA1A: Life Technologies and Expression Analysis (LTEA) Assay for Heat shock 70 kDa protein 1 (HSPA1A) using HepaRG (AID 2283502)
Procedure, shortened: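 Readout is HSPA1A transcript level by microfluidic qRT-PCR, normalized to three housekeeping genes and analysed for gain or loss of signal relative to 0.5% DMSO. Human HepaRG cultures received test chemicals for 48 h at up to 100 uM.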

[16] = read-out: Hypoxia-inducible factor 1-alpha (Homo sapiens) (UniProt Q16665); test: LTEA_HepaRG_HIF1A: Life Technologies and Expression Analysis (LTEA) Assay for Hypoxia-inducible factor 1 (HIF1A) Trancription factor using HepaRG (AID 2283503)
Procedure, shortened: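 Differentiated HepaRG cells in serum-free induction medium exposed 48 h, in duplicate, to 8-point half-log series from 100 uM in 0.5% DMSO. HIF1A mRNA measured by TaqMan qRT-PCR, normalized to ACTB/GAPDH/POLR2A, fitted bidirectionally versus DMSO.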

[17] = read-out: 3-Hydroxy-3-Methylglutaryl-CoA Synthase 2 (HMGCS2), HMGCS2 (gene 3158); test: LTEA_HepaRG_HMGCS2: Life Technologies and Expression Analysis (LTEA) Assay for 3-Hydroxy-3-Methylglutaryl-CoA Synthase 2 (HMGCS2) using HepaRG (AID 2283504)
Procedure, shortened: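 Human HepaRG cells in serum-free induction medium were exposed in duplicate for 48 h to 8-point half-log series from 100 uM top in 0.5% DMSO. HMGCS2 mRNA measured by TaqMan qRT-PCR, normalised to ACTB, GAPDH, POLR2A; bidirectional fit versus DMSO.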

HGF (gene 3082) = test: LTEA_HepaRG_HGF: Life Technologies and Expression Analysis (LTEA) Assay for Hepatocyte Growth Facto (HGF) using HepaRG (AID 2283505)
Procedure, shortened: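 Differentiated HepaRG cells in serum-free induction medium exposed 48 h in duplicate, 8 half-log concentrations from 100 uM in 0.5% DMSO. HGF mRNA by qRT-PCR, normalised to ACTB, GAPDH, POLR2A; bidirectional fitting.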

Measured: outcome

Cytochrome P450 3A7 (Homo sapiens), sequence (P24462 whole entry, looked up): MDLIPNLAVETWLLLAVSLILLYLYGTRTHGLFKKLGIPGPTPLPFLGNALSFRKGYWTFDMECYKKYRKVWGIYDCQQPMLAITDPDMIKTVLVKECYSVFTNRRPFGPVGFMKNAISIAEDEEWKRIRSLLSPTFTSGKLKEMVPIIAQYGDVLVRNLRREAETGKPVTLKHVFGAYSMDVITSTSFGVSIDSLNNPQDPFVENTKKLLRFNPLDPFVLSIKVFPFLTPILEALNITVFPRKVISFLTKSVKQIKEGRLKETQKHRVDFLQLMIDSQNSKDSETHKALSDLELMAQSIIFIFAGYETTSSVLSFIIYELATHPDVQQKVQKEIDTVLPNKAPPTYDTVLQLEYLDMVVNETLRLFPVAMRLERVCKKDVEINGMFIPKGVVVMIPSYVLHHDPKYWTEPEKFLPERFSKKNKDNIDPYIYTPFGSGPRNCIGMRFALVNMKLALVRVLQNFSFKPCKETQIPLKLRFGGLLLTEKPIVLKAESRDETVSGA
Cytochrome P450 3A4 (Homo sapiens), sequence (P08684 whole entry, looked up): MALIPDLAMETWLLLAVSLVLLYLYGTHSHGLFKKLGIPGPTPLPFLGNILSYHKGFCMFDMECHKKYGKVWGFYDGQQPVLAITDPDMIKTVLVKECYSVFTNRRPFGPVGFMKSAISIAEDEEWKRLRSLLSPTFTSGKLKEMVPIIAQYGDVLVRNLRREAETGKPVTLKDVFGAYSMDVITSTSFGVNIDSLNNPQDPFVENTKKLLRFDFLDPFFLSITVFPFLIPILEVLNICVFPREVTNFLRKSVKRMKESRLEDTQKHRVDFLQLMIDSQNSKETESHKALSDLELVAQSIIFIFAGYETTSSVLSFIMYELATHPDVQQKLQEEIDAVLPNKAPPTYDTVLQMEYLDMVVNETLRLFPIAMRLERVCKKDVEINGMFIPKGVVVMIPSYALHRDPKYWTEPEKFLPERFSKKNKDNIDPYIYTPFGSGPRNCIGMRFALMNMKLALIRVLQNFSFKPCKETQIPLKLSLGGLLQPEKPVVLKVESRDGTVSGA
Hypoxia-inducible factor 1-alpha (Homo sapiens), sequence (Q16665 whole entry, looked up): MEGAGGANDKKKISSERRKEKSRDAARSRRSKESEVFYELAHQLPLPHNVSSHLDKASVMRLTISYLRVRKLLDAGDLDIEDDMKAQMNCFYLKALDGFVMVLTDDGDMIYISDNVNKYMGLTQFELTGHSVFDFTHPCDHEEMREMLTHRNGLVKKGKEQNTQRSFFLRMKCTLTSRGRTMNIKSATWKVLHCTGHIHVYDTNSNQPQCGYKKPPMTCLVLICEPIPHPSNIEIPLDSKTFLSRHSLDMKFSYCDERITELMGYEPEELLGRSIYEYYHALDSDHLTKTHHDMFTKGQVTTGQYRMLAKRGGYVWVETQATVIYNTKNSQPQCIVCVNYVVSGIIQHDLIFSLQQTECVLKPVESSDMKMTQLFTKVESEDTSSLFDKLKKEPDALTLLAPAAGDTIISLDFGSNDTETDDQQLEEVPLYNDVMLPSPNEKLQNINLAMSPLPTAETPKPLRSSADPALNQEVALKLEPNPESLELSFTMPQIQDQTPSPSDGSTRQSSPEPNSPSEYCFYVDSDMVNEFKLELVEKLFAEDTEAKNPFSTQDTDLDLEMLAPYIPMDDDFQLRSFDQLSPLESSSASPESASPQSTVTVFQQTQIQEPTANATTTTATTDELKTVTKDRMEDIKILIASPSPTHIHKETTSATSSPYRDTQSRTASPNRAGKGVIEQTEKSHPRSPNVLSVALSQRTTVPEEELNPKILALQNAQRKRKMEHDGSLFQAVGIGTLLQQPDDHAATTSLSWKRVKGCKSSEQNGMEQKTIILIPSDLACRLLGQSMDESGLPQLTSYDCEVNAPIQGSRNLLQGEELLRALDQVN

CCC(C)=NO
inactive: CYP4A11 (gene 1579) | [1] | [2] | [3] | [4] | [5] | [6] | CYP3A5 (gene 1577) | [7] | [8] | [9] | [10] | [11] | [12] | [13] | [14] | [15] | [16] | [17] | HGF (gene 3082)
